# Test results: the supplement of paper PMC10338343
# ± gives the standard deviation.
# Tested on: MILI (PIWIL2) piRISC loaded with piRNA #1 (26 nt)
# Test: pre-steady-state target cleavage rate (min^-1); guide: piRNA #1 5'p-UGAGGUAGUAGGUUGUAUAGUAUCCA; MIWI and MILI are mouse PIWI proteins and EfPiwi is from a freshwater sponge; tags in brackets are library labels; higher = faster piRNA-guided slicing of the target
# Conditions: auxiliary factor: 500 nM mouse GTSF1
# Method in brief: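 Three pooled Cleave-'n-Seq trials supplied the data, with k3 capped at 0.0001 min^-1. In each, […] transcribed, DNA-blocked target RNA library and 1 nM active affinity-purified piRISC with one synthetic guide reacted in HEPES–potassium acetate buffer at 33 °C for 0–8 or 0–960 min, with or without 500 nM GTSF1 partner protein. Uncleaved targets were sequenced and normalised to depth and to weakly complementary targets. A burst-and-steady-state fit provided the pre-steady-state cleavage rate.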
# 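Further: 1 nM active piRISC with 0.1 nM target library at 33 °C single turnover.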
row,Sequence,pre-steady-state target cleavage rate
1,GGAGACCUAUCUAUACAAGCUACUACCUCA,0.193 ± 0.017
2,GGAGACCUAUGAAUACAACCUACUACCGCA,0.00764 ± 0.003
3,GGAGACCUAUGUAUACAACCUACUACCUACA,0.0588 ± 0.0083
4,GGAGACCUUACAAUACUACCUACUACCUCA,0.114 ± 0.013
5,GGAGACCUUACUAUACAACCUAAUACCUCA,0.102 ± 0.014
6,GGAGACCUAUGUAUAGAACGUACUACCUCA,0.00362 ± 0.0018
7,GGAGACCUAUGUAUACAAUCUACUACCUCA,0.0642 ± 0.011
8,GGAGACCUAUGAUAACCAACCUACUACCUCA,0.00371 ± 0.0025
9,GGAGUGGAUACUAUAGUACCUACUACCUCA,0.161 ± 0.012
10,GGAGACCUAUCUAUACAUGCUACUACCUCA,0.0973 ± 0.012
11,GGAGACCUAUCUGUACAACCUACUACCUCA,0.0491 ± 0.0092
12,GGAGACCUAACUAUACAACCGUACUACCUCA,0.00506 ± 0.005
13,GGAGACGAUACUAUACUUGCUACUACCUCA,0.0658 ± 0.0062
14,GGAGACCUAUCUAUCAACCUACUACCUCA,0.0205 ± 0.0047
15,GGAGACCAUACUAUACAACGUACUACGUCA,0.0148 ± 0.0053
16,GGAGACCAUACUUAUCAACCUACUACCUCA,0.102 ± 0.02
17,GGAGACCUUUCUAUACUACCUACUACCUCA,0.0739 ± 0.011
18,GGAGACCUAUGAUAUGAACCUAGAUGGAGA [g9:g14:cont:t1A],< 0.0001
19,GGAGACCUAUGAUAUGUUGCUACUACCUAA,< 0.0001
20,GGAGACCUAUGAAUACAUCCUUCUACCUCA,0.00365 ± 0.0022

row,Sequence,pre-steady-state target cleavage rate
1,GGAGACCUAUGAUAUCAUGCUACUACCUCA,< 0.0001
2,GGAGACCUAUGAUUACAAGGUACUACCUCA,0.0041 ± 0.0031
3,GGAGACCUAUCUAUUCAACCUACUACGUCA,0.0451 ± 0.0089
4,GGAGACCUUACUAUACAACCAUACUACCUCA,0.0055 ± 0.0037
5,GGAGACCUAUCUAUACAACCUACUAUCCUCA,0.193 ± 0.023
6,GGAGACCUAUGAUUACAUCCUUCUACCUCA,0.00314 ± 0.0026
7,GGAGACCUAUGUAUACAAGCUACUACGUCA,0.0451 ± 0.009
8,GGAGUGGAUACUAUACUACCUACUACCACA,0.143 ± 0.013
9,GGAGUGGAUUCUAUACAACCUACUUCCUCA,0.00383 ± 0.0021
10,GGAGACCUAUGAUAUGUACCUACUACCCCA,< 0.0001
11,GGAGACCUAUGAUUACAAGCUACUAGCUCA,0.00635 ± 0.0034
12,GGAGACGAUAGUAUUCAACCUACUACCUCA,0.156 ± 0.012
13,GGAGACCUAAGUAUACAAGCUACUACCUCA,0.124 ± 0.011
14,GGAGACCUAACUAUAUCAACCUACUACCUCA,0.00944 ± 0.004
15,GGAGACCUAUCUAUUCAUCCUACUACCUCA,0.172 ± 0.021
16,GGAGACCUAUGAUAACAACCUCCUACCUCA,0.00522 ± 0.0021
17,GGAGACCUAUGAUUACAACCUACUACCGUCA,0.00492 ± 0.0022
18,GGAGACCUAUGAAUACAACCUACUACCUGA,0.00268 ± 0.0026
19,GGAGACCAUAGUAUAGAACCUACUACCUCA,0.105 ± 0.011
